# Source: the supplement of paper PMC10338343
# ± gives the standard deviation. In all, about 8,200 sequences were measured (“pre-steady-state target cleavage rate”: median about 0.024, highest 2% from about 1.3 on). The list comes from a sample in which the highest values are over-represented; it also holds similar and randomly drawn sequences.
# System: MIWI (PIWIL1) piRISC loaded with L1MC piRNA (30 nt)
# Experiment: pre-steady-state target cleavage rate (min^-1); MIWI and MILI are mouse PIWI proteins and EfPiwi is from a freshwater sponge; tags in brackets are library labels; higher = faster piRNA-guided slicing of the target
# Conditions: guide: L1MC piRNA 5'p-UAACUAAAUACUAUGCAAGCUGUAGGUCCU
# Procedure, shortened: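 Cleave-'n-Seq reactions paired 0.1 nM transcribed, DNA-blocked target RNA library with 1 nM active affinity-purified piRISC holding one synthetic guide, plus or minus 500 nM GTSF1 partner protein, in HEPES–potassium acetate buffer at 33 °C for 0–8 or 0–960 min. After sequencing of uncleaved targets and normalisation to depth and weakly complementary targets, the pre-steady-state cleavage rate was taken from a burst-and-steady-state fit. Three trials were pooled, and k3 was capped at 0.0001 min^-1.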
# [1] = auxiliary factor: 500 nM mouse GTSF1
# [2] = auxiliary factor: none (no GTSF1)
Sequence,pre-steady-state target cleavage rate [1],pre-steady-state target cleavage rate [2]
UGGACCUACGGCUUGCAUAGUAUUUAGUUA,1.44 ± 0.1,0.0662 ± 0.013
UCCACCUACAGCUUCGAUAGUAUUUAGAAA,0.0807 ± 0.021,
UGGAGGUACAGCUUGCAUAGUAUUUAGUUA,1.35 ± 0.064,0.0828 ± 0.015
AGGAGCUACACCUUGCAUAGUAUUUAGUUA,1.36 ± 0.044,0.0609 ± 0.012
UCCUGGAUCAGCUUGAUAGUAUUUAGUUA,0.0664 ± 0.007,0.00393 ± 0.0017
UCCUGCUACAGCAUGCAUAGUAUUUAGUAA,0.655 ± 0.063,0.00614 ± 0.0024
UCGACCGUACAGCUUGCAUAGUAUUUAGUUA,1.26 ± 0.046,0.0719 ± 0.013
AGCUCCUACAGCUUGCAUAGUAUUUAGUUA,1.37 ± 0.053,0.0847 ± 0.013
UCCUCUUACAGCUUGCAUAGUAUUUAGUUA,1.62 ± 0.055,0.061 ± 0.0099
UGGACCUACAGCUUGCAUAUUAUUUAGUUA,1.71 ± 0.12,0.0442 ± 0.0088
UCCUGCUUGUGCUUGCAUAGUAUUUAGUAA,0.133 ± 0.019,0.0144 ± 0.0036
UCGACCAACAGCUUGCAUAGUAUUUAGAUA,0.54 ± 0.029,0.0297 ± 0.0066
UGGACGUACAGCUUGCAUUGUAUUUAGUUA,0.79 ± 0.05,0.0432 ± 0.01
UCCUGGAACAGUUGCAUAGUAUUUAGUUA,0.337 ± 0.022,0.00545 ± 0.0021
UCCUGCUCACAGCUUGCAUAGUAUUUAGUUA,1.37 ± 0.076,0.0748 ± 0.014
UCCACGAUCAGCUUGCAUAGUAUUUAGAAA,0.444 ± 0.044,0.00814 ± 0.0028
UCGACCUACAGCUUGCAAAGUAUUUAGUUA,1.47 ± 0.056,0.0377 ± 0.0085
UCGACCUCAGCUUGCAUAGUAUUUAGUUA,1.38 ± 0.056,0.064 ± 0.013
UCCUGCUACAGCUUGCAUUGUAUUAAGUUA,0.502 ± 0.038,0.00942 ± 0.0021
UCCACCUACAGCUUGCAUAGUUUUUAGAUA,0.16 ± 0.029,0.0077 ± 0.0023
UCCUCCUACAGCUUCGAUAGUAUUUAGAAA,0.0755 ± 0.019,

Sequence,pre-steady-state target cleavage rate [1],pre-steady-state target cleavage rate [2]
UCCUCCUACAGCGUUGCAUAGUAUUUAGUUA,0.96 ± 0.057,0.0256 ± 0.0045
UCCUGGAUCAGCUUGCUAAGUAUUUAGUAA,0.00706 ± 0.004,
UCCUGGAUGAGCUUGCAUAGUAAUUAGAAA,0.0194 ± 0.0086,
UCCUGCUACAGCCUGCAUAGUAUUUAGUUA,0.976 ± 0.05,0.0598 ± 0.011
UCCUCGCUACAGCUUGCAUAGUAUUUAGUUA,0.831 ± 0.05,0.0517 ± 0.0088
UCCUCCUACACCUAGCAUAGUAUUUAGUUA,0.657 ± 0.057,0.0111 ± 0.0022
AGGACCUACAGCUAGCAUAGUAUUUAGUUA,1.16 ± 0.061,0.0412 ± 0.0085
UCCUCGUACAGCUUGCAUAGUAUUUAGUAA,0.903 ± 0.048,0.0263 ± 0.0049
UGCACCUUCAGCUUGCAUAGUAUUUAGUUA,1.08 ± 0.091,0.0562 ± 0.011
UCCUGGAUGUCCUUACAUAGUAUUUAGUUA,0.0237 ± 0.0056,0.0041 ± 0.0017
UCCUGCUACAGCUUGCUAUAGUAUUUAGUUA,0.0317 ± 0.011,
UCCUCGAACAGCUUGCAUAGUAUUUAGUAA,0.982 ± 0.042,0.0424 ± 0.008
AGGACCUACAGCCUGCAUAGUAUUUAGUUA,1.51 ± 0.063,0.0892 ± 0.017
UCCUGCUACACCUUGCAUAGUAUUUACAAA,0.245 ± 0.056,
AGGACCUACUGCUUCCAUAGUAUUUAGUUA,0.069 ± 0.011,0.00657 ± 0.0012
UCCUCCUACAGCUUGGUUAGUAUUUAGUAA,0.523 ± 0.043,0.00502 ± 0.0015
AGGACCUACGCUUGCAUAGUAUUUAGUUA,1.27 ± 0.066,0.0719 ± 0.013
AGGUGCUACAGCUUGCAUAGUAUUUAGUUA,1.23 ± 0.064,0.0832 ± 0.016
UGCACCUACAGCUUGCUUAGUAUUUAGUUA,1.25 ± 0.092,0.031 ± 0.0064
UCCACCUACAGGUUGCAAAGUAUUUAGUUA,1 ± 0.04,0.0166 ± 0.0038
UCCUGGUACAGGCUUGCAUAGUAUUUAGUUA,0.498 ± 0.059,0.0384 ± 0.0089

Sequence,pre-steady-state target cleavage rate [1],pre-steady-state target cleavage rate [2]
UCCUGCUACAGCUUGCUUAGAAUUUAGUUA,0.247 ± 0.026,0.00845 ± 0.0029
UGGACCUACAGCUUGGAUAGUAUUUAGUUA,1.65 ± 0.068,0.0735 ± 0.013
UCCUGGUAGACCUUGCAUAGUAUUUAGUUA,0.46 ± 0.042,0.00968 ± 0.0029
UCCUGGAUGAGCUUGCAUAGUAUUAUGAAA,0.0112 ± 0.0054,
ACCUCCUACAGCUUGCAUAGUAUUUAGUAA,0.85 ± 0.046,0.0351 ± 0.0072
UCGACGAUCAGCUUGCAUAGUAUUUAGUAA,1.05 ± 0.063,0.048 ± 0.011
UCCUGCUACAGCGUGCAUAGUAUUUAGUUA,1.27 ± 0.074,0.0183 ± 0.005
UCCUGGAUGAGCUUGCAUAGUAUAUUGUUA,0.165 ± 0.021,0.0157 ± 0.004
UCCACCUACAGCUUCCAUAGUAUUUACAAA,0.0165 ± 0.008,
UCCACGUACAGCUAGCAUAGUAUUUAGUUA,0.815 ± 0.028,0.0177 ± 0.0033
UCCUGGUACAGCUUGCAAAGUAUUUAGUUA,0.711 ± 0.046,0.0405 ± 0.0074
AGGACCUUCAGCUUCCAUAGUAUUUAGUUA,0.101 ± 0.023,0.00546 ± 0.0024
UCCACCUACUGCUUGCAAAGUAUUUAGUUA,0.623 ± 0.025,0.0305 ± 0.0052
UCCUGGUACACCUUGCAUAGUAUUUUGUUA,0.436 ± 0.1,0.00901 ± 0.0027
UGUGACCUACAGCUUGCAUAGUAUUUAGUUA,1.45 ± 0.063,0.0959 ± 0.018
UGGUCCUACUGCUUGCAUAGUAUUUAGUUA,1.22 ± 0.05,0.0687 ± 0.01
UGGACCUACAGCUUGCUUAGUAUAUAGUUA,0.842 ± 0.063,0.0175 ± 0.0052
UCCUGCUACAGCAUGCAUAGUAUUUAGUUA,1.21 ± 0.086,0.0207 ± 0.0053
AGGACCUACAGCGUGCAUAGUAUUUAGUUA,1.34 ± 0.054,0.0658 ± 0.011
